Shown is part of a subset that was picked to be rich in hits.
Artemis inh = Artemis endonuclease inhibitors, primary screen, biochemical, fluorescence intensity, FAM/BHQ-1 hairpin substrate; 30,000 tested, 0.78% active; inhibition, % at 10 µM; Protein artemis (Homo sapiens), Q96SD1; recombinant Artemis, quenched FAM hairpin cleavage fluorescence; AID 686954, 2013;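 active = at 10 µM dose, at least 30% inhibition, measured as corrected fluorescence normalized to stimulator and neutral control wells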
Target sequence (Q96SD1 whole entry, looked up): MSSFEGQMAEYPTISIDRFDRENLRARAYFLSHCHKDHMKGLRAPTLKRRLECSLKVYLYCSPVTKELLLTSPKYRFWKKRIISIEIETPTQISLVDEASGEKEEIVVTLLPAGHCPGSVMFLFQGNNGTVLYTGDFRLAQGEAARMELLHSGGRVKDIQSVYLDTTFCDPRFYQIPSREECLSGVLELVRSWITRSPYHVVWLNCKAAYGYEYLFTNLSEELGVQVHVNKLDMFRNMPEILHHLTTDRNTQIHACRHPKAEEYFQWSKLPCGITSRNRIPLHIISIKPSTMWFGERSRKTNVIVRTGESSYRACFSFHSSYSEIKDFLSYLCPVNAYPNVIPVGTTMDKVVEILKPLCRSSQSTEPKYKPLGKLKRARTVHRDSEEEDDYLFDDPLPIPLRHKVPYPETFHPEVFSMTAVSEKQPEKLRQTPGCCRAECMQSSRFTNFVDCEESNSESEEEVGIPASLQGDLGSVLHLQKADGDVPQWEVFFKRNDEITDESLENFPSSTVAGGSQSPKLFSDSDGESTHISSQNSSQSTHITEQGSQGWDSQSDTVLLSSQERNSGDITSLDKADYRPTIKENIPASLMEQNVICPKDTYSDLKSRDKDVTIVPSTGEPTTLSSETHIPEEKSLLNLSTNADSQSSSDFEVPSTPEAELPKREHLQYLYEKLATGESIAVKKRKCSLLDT
Active calls of the source: *.

SMILES	Artemis inh
Nc1ccc2oc(=O)c3ccccc3c2c1	3
O=c1cc(-c2ccccc2)nc2nc(-c3ccco3)[nH]n12	36*
Cc1ccc(-c2nnc(N3CCOCC3)c3ccccc23)cc1S(=O)(=O)NCC1CCCO1 (stereo unspecified)	-4
C/C(N)=C(/C#N)C(=O)COC(=O)C1CCC(C(C)(C)C)CC1 (stereo unspecified)	-3
O=C(Cn1cccc1C(=O)c1ccccc1)NCc1ccccn1	-5
CC(C)Cn1cnc2c(c(-c3ccccc3)c(-c3ccccc3)n2Cc2ccco2)c1=N	23
CC(C)Oc1ccc(N2CC(C(=O)Nc3ccc(N4CCOCC4)cc3)CC2=O)cc1 (stereo unspecified)	-2
CCOC(=O)c1cnn(-c2ccccc2)c1-n1cccc1C(=O)C(=O)Nc1ccc(OC)cc1	1
CC(C)NS(=O)(=O)c1ccc(NC(=O)C2CC3C=CC2C3)cc1 (stereo unspecified)	6
C=CCNC(=S)N/N=C/c1ccc(-c2cc(Cl)ccc2Cl)o1	1
CCNc1ccc(Br)cc(C(=O)/C=C/c2ccc3c(c2)OCO3)c1=O	34*
O=C(CN1CCC(O)CC1)N1c2ccccc2C=Cc2ccccc21	1
Cn1c(=O)c(-c2cc(Br)ccc2N)nc2ccccc21	1
CCCc1cc2c(cc1NC(=O)c1ccc(Br)cc1)OCO2	4
C/C(CC(=O)Nc1ccc(N(C)C)cc1)=N\NC(=O)c1ccccn1	33*
CCCSc1nc2sc3c(c2c(=O)[nH]1)CCN(Cc1ccccc1)C3	21
O=C(c1ccc(S(=O)(=O)Nc2ccc(F)cc2)cc1)N1CCN(C(=O)c2ccco2)CC1	3
Nn1c(N2CCCCC2)nc2ccccc21	-9
COc1ccc(O)c(/C=N/NC(=O)CSc2nnc(C)n2-c2ccccc2)c1	0
COC(=O)c1ccccc1S(=O)(=O)N1Cc2cc([N+](=O)[O-])ccc2Oc2ccccc21	6
Cc1cc(NS(=O)(=O)c2ccc(NC(=S)NC(=O)c3ccc(Cl)cc3Cl)cc2)no1	30*
COC(=O)CN1C(=S)N(Cc2ccccc2)C(=O)C1CC(=O)Nc1ccc(Br)cc1 (stereo unspecified)	-6
C=CCNS(=O)(=O)CC12CCC(CC1=O)C2(C)C (stereo unspecified)	-17
c1ccc(-c2nnc3sc(-c4csc5c4CCCC5)nn23)cc1	32*
CN(Cc1cccs1)C(=O)CSc1nnnn1C	0
SMILES	Artemis inh
Cc1ccc(Nc2cc(C)nc3nnnn23)cc1	-2
Cc1nn(C)c(C)c1CN(C)C(=O)CCCC(=O)O	-6
C=CCc1c(C)nc(SC)nc1Nc1ccc(C(C)=O)cc1	3
CCOc1nc(NCc2ccco2)nc(Nc2ccc(OC)cc2)n1	5
COc1ccc(S(=O)(=O)N(Cc2ccccc2)Cc2nc(-c3ccccc3)no2)cc1	6
CCOc1cc(C2C(C(=O)c3ccc(C)o3)=C(O)C(=O)N2CCc2ccccc2)ccc1O (stereo unspecified)	32*
Cc1ccc(C(=O)N/C(=C\c2cccs2)C(=O)NCCCn2ccnc2)cc1C	2
O=C(CSc1nnc(-c2cccnc2)n1Cc1ccccc1)NCc1ccccc1	2
O=C(Cn1cnc2c(cnn2-c2ccc(F)cc2)c1=O)OCc1ccccc1	-1
COc1ccc(NC(=S)Nc2ccc(OCc3ccccc3)cc2)cc1OC	-3
O=C1C2CC=CCC2C(=O)N1c1n[nH]c(-c2ccccc2)n1 (stereo unspecified)	2
O=C(Cc1cn2ccsc2n1)Nc1ccccc1Oc1ccccc1	-1
Cc1nc2cc(-c3ccsc3-n3c(C)ccc3C)[nH]n2c(=O)c1Cl	30*
CCC(NC(=O)NCCCn1ccnc1)(C(F)(F)F)C(F)(F)F	-2
O=C(Cc1ccc(NS(=O)(=O)c2ccc(F)cc2)cc1)NCc1ccccc1	2
O=C(Cn1nnc2ccccc21)C1CC1	3
CNc1oc(-c2ccc(OCc3ccccc3)cc2)nc1C#N	2
COc1ccccc1N1CCN(c2nnc(-c3ccc(F)cc3)c3ccccc23)CC1	3
Cc1ccc(C(=O)Nc2nc3nc(-c4ccccc4)cc(=O)n3[nH]2)cc1	3
O=C(CC1CC2CCC1C2)OCC(=O)c1c[nH]c2ccccc12 (stereo unspecified)	-3
Clc1ccc(Cn2ncc3c(N4CCOCC4)ncnc32)cc1	7
CCc1ccc2nc(N3C(=O)C(O)=C(C(=O)c4ccco4)C3c3cccs3)sc2c1 (stereo unspecified)	43*
CCOC(=O)COn1c(=O)c(=O)n(O)c2ccccc21	0
O=C(N/N=C\c1ccc(Cl)s1)c1cccs1	1
Cc1nc(-c2ccccc2O)n(-c2ccccc2)n1	-2
SMILES	Artemis inh
O=C(N/N=C/c1ccc([N+](=O)[O-])o1)c1cc(-c2cccc(Br)c2)nc2ccccc12	39*
O=C(Nc1cccc(NC(=O)c2ccccc2[N+](=O)[O-])n1)c1ccccc1[N+](=O)[O-]	8
Cc1ccc2nc(N/N=C\c3ccc([N+](=O)[O-])o3)nc(-c3ccccc3)c2c1	39*
CCOC(=O)c1c(NC(=O)CSc2nncs2)sc(C)c1C	-5
Cc1ccc(C(=O)NC(=S)Nc2ccc(S(=O)(=O)N3CCN(C)CC3)cc2)cc1	4
CCN1CCc2nc(NC(=O)C(c3ccccc3)c3ccccc3)sc2C1	49*
CC1Cc2ccccc2N1C(=O)CSc1nnc2c(n1)[nH]c1ccccc12 (stereo unspecified)	36*
CC(C)COc1ccc(CSCCNC(=S)Nc2ccccc2)cc1	7
N=c1c(C(=O)NCc2ccccc2)cc2c(=O)n3ccccc3nc2n1Cc1ccco1	31*
N=c1c(C(=O)NCc2ccc(F)cc2)cc2c(=O)n3ccccc3nc2n1Cc1ccco1	29
CC(C)CCn1c(N2CCN(c3cccc(Cl)c3)CC2)nc2c1c(=O)[nH]c(=O)n2C	27
Cc1ccc(C)c(N(CC(=O)NCCSCc2ccco2)S(C)(=O)=O)c1	1
CC(C)C(=O)NC(=S)Nc1ccc(S(=O)(=O)N(C)Cc2ccccc2)cc1	5
COc1ccc(C)cc1NC(=O)CN(C)S(=O)(=O)c1cccs1	1
CCN1C(=O)C(CC(=O)Nc2ccc(Br)cc2)N(CCCc2ccccc2)C1=S (stereo unspecified)	9
